Experimental data taken from the supplement of paper PMC6555819.

What was measured:
Assay in all cases: PBM binding z-score (relative to random genomic background probes); higher = stronger binding; sequences stand for … in GC…GCGATTGACAGCGTAGAATGAAGG
[1] = tested on: RARb homodimer (NR concentration 270 nM)
Procedure, shortened: (§1)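 Scanned fluorescence from custom Agilent 4×180K protein-binding microarrays was regression-normalized. Binding z-scores use random background probes as reference. Ligand-free nuclear receptor dimers were incubated on the arrays for 1 h and detected with antibodies against each partner (one per run).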

[2] = tested on: RARg:RXRa (NR concentration 270 nM, RXRa partner concentration 90 nM)
Procedure, shortened: as §1

[3] = tested on: RARg homodimer (NR concentration 270 nM)
Procedure, shortened: as §1

[4] = tested on: RXRa DBDmut IVT, anti-RXR (DBD mutation: RXRa K156A/R161A, NR concentration 90 nM)
Procedure, shortened: as §1

[5] = tested on: RXRa homodimer (NR concentration 180 nM)
Procedure, shortened: as §1

[6] = tested on: THRa:RXRa (NR concentration 90 nM, RXRa partner concentration 90 nM)
Procedure, shortened: as §1

[7] = tested on: THRa homodimer (NR concentration 90 nM)
Procedure, shortened: as §1

[8] = tested on: VDR homodimer (NR concentration 270 nM)
Procedure, shortened: as §1

Row | Sequence | PBM binding z-score [1] | PBM binding z-score [2] | PBM binding z-score [3] | PBM binding z-score [4] | PBM binding z-score [5] | PBM binding z-score [6] | PBM binding z-score [7] | PBM binding z-score [8]
1 | GCTAGTTGGTCGGTAAAAGGTCACACACCGGTCG | 4.97 | 5.3 | 4.72 | 0.311 | 5.42 | 3.47 | 1.92 | 1.59
2 | ATCTCTAGGTAAGACTCAGTTCACTGAAGAACGC | 0.746 | 0.678 | 0.541 | 0.822 | 0.497 | 1.29 | 0.792 | 2.32
3 | CCGACTGGGGCAAGGTTACCATGACGCACAGCCA | 1.41 | 1.07 | 1.09 | -0.669 | 1.13 | 1.21 | 0.0571 | -0.0501
4 | TCTGCTAGGTCAACGATGTTCAGCTAATCTGCTA | 2.97 | 3.73 | 4.24 | 1.03 | 2.47 | 2.73 | 0.88 | -0.288
5 | CAAACTAGGTCAAGACGTCAAAGTCCGCTTCCCG | 3.2 | 4.09 | 4.74 | 1.65 | 3 | 2.68 | 0.895 | 0.581
6 | TGAATGAGGTTATAAGTTCAGGGAACGTTGCAAA | 2.54 | 4.88 | 2.27 | 1.49 | 3.46 | 2.58 | 0.487 | 2.85
7 | CCTAGTTGGTCAAGGTCACTCACGCTATAGGTAC | 4.26 | 4.06 | 4.75 | 2.1 | 3.76 | 3.83 | 3.83 | 3.53
